According to PubChem BioAssay AID436 (Emory University Molecular Libraries Screening Center, 2006):
Screen size: about 72,000 compounds; about 350 (0.49%) were called active. The entries come from a sample that favours actives as a whole. Unmarked numbers belong to inactive results.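 The calls were made as follows: active = activity remaining at or below 50% of control, provided the compound also passes the data quality filters; inactive = the rest, including low values that fail the filters.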

Molecular target: Ubiquitin carboxyl-terminal hydrolase BAP1 (Homo sapiens) (UniProt Q92560)
Test: BAP1 ubiquitin hydrolase activity blockers – biochemical, Ub-AMC fluorescence, kinetic, primary screen (AID 436);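 also: 100% = DMSO wells rate and 0% = substrate alone blank rate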
Settings: recombinant BAP1, Ub-AMC hydrolysis fluorescence kinetic; at 20 µM; active compounds read low

Ubiquitin carboxyl-terminal hydrolase BAP1 (Homo sapiens), sequence (Q92560 whole entry, looked up): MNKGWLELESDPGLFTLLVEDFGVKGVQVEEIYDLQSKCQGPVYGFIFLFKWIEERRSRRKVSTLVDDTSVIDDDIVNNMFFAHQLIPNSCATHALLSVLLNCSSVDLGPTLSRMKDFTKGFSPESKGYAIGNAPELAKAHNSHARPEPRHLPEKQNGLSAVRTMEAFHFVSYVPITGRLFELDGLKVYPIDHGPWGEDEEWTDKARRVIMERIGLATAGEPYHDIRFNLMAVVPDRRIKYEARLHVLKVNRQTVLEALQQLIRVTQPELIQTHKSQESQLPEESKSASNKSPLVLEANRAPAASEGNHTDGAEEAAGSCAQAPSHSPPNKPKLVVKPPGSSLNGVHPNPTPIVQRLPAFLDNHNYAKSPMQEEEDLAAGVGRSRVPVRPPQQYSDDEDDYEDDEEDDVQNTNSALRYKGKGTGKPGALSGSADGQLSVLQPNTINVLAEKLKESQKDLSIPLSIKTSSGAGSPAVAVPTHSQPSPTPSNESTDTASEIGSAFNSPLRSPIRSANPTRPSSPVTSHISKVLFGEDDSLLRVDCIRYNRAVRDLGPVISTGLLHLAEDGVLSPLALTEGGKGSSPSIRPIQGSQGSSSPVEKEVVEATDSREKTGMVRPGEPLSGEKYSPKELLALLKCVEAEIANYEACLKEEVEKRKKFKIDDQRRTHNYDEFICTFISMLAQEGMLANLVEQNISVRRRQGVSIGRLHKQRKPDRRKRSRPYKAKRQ

| SMILES | activity remaining (% of control) |
| --- | --- |
| COc1ccccc1OC(=O)c1ccc(C)c(S(=O)(=O)N2CCOCC2)c1 | 104% |
| Cc1ccc(Cn2c(C)c3cnn(CC(=O)N4CCC5(CC4)OCCO5)c(=O)c3c2C)cc1 | 105% |
| CCCCCn1c(=O)c(C(=O)NCc2ccccn2)c(O)c2ccccc21 | 39.6% (active) |
| CC(=O)c1c(O)c(C)c(O)c(Cc2c(O)c3c(c(C(=O)/C=C/c4ccccc4)c2O)OC(C)(C)C=C3)c1O | 14.8% (active) |
| O=C1c2ccccc2C(=O)N1Cc1nc2ccccc2c(=O)n1-c1nccs1 | 84.5% |
| CCCCC[n+]1ccc(-c2cc[n+](CCCCC)cc2)cc1 | 101% |
| C=CCN1CCC2(C)c3cc(O)ccc3CC1[C@@H]2C (stereo partly drawn) | 96.1% |
| O=C(O)C1C2CCC(O2)C1C(=O)O (stereo not drawn) | 97.4% |
